Records with an inconclusive call do not appear. Activity calls are given as the source filed them. Calls follow the shape of the dose curve; as a rule, active = well fitted cell-killing curve with a large enough effect; inconclusive = small, poorly fitted or top-dose-only effect; inactive = no such curve, though single readings can be large or run the other way.
Assay: qHTS of pediatric cancer cell lines to identify multiple opportunities for drug repurposing: Primary screen for Saos-2 cells (AID 1347097); also: nearly all actives have a fitted effect of over 40% in size
Conditions: Saos-2 viability, CellTiter-Glo ATP luminescence, 48 h; series mostly up to 46 µM
Outline: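 Readout: CellTiter-Glo luminescence, 48 h treatment. Controls DMSO (neutral) and bortezomib 2.3 µM final (positive). Potency and efficacy taken from primary-screen concentration-response curves.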
Potency is read from the fitted curve at half-maximal effect.

SMILES | Potency
CC(C)=CCCC(C)=CCCC(C)=CCSc1ccccc1C(=O)O | 3.72 µM (active)
COc1cc(OC2CCN(C)CC2)ccc1Nc1ncc2c(n1)n(C1CCCC1)c(=O)n2C | 18.7 µM (active)
Fc1cc(-c2cccc3ncc(-c4cnn(C5CCNCC5)c4)nc23)cc(F)c1CN1CCOCC1 | 29.6 µM (active)
Cn1cc(-c2ccncc2)c(-c2ccc(OCc3ccc4ccccc4n3)cc2)n1 | 11.8 µM (active)
COC(=O)[C@]12CCC(C)(C)C[C@@H]1[C@@H]1C(=O)C=C3[C@@]4(C)C=C(C#N)C(=O)C(C)(C)[C@@H]4CC[C@@]3(C)[C@]1(C)CC2 | 0.743 µM (active)
CN(C)CCCN=c1c2ccccc2n(C)c2[nH]c(=O)n(C)c(=O)c12 | inactive
Cn1c(=O)n(-c2ccc(C(C)(C)C#N)cc2)c2c3cc(-c4cnc5ccccc5c4)ccc3ncc21 | 0.235 µM (active)
COc1cc2c(Oc3ccc4[nH]c(C)cc4c3F)ncnc2cc1OCCCN1CCCC1 | 29.6 µM (active)
O=C(Nc1nc2cccc(-c3ccc(CN4CCS(=O)(=O)CC4)cc3)n2n1)C1CC1 | 18.7 µM (active)
O=C(CCCCCCC(=O)Nc1ccc([C@H]2O[C@@H](CSc3nc(-c4ccccc4)c(-c4ccccc4)o3)C[C@@H](c3ccc(CO)cc3)O2)cc1)NO | inactive
CCN1CCN(CC(=O)Nc2ccc(-c3cccc4c(=O)cc(N5CCOCC5)oc34)c3sc4ccccc4c23)CC1 | 2.96 µM (active)
NCC(=O)Nc1ccc(-n2nc(C(F)(F)F)cc2-c2ccc3c(ccc4ccccc43)c2)cc1 | 26.4 µM (active)
NC1(Cc2ccc(Cl)cc2)CCN(c2ncnc3[nH]ccc23)CC1 | 5.26 µM (active)
Cn1c2ccccc2c2c3c(c4c5ccccc5n(CCC#N)c4c21)CNC3=O | 0.935 µM (active)
Cc1cc(Nc2cc(CN3CCOCC3)c3nc(C)c(Cc4ccc(Cl)cc4F)n3n2)n[nH]1 | 5.9 µM (active)
COCCOc1ccc2c(c1)ncn2-c1ccc2cccc(N3CCC(N)CC3)c2n1 | 18.7 µM (active)

SMILES | Potency
Nc1nccc(Oc2ccc(NC(=O)c3c[nH]cc(-c4ccc(F)cc4)c3=O)cc2F)c1Cl | 18.7 µM (active)
NC(=O)c1c(OCc2c(F)cc(Br)cc2F)nsc1NC(=O)NCCCCN1CCCC1 | inactive
CC(=O)c1c(C)c2cnc(Nc3ccc(N4CCNCC4)cn3)nc2n(C2CCCC2)c1=O | 18.7 µM (active)
COC(=O)C1=C(C)NC(C)=C(C(=O)OCCN2CCN(C(c3ccccc3)c3ccccc3)CC2)C1c1cccc([N+](=O)[O-])c1 (stereo unspecified) | 13.3 µM (active)
CC1(O)CC(c2nc(-c3ccc4ccc(-c5ccccc5)nc4c3)c3c(N)nccn23)C1 (stereo unspecified) | 0.935 µM (active)
C=CC(=O)Nc1cccc(Oc2nc(Nc3ccc(N4CCN(C)CC4)cc3OC)ncc2Cl)c1 | 6.62 µM (active)
CN(C1CCc2c(c3ccccc3n2CC(=O)O)C1)S(=O)(=O)c1ccc(F)cc1 (stereo unspecified) | inactive
COC(=O)Nc1ccc(-c2nc(N3CCOCC3)c3cnn(C4CCN(Cc5cccnc5)CC4)c3n2)cc1 | 0.833 µM (active)
Cc1cc(Nc2ncnc3ccc(-c4ccc(CNCCS(C)(=O)=O)o4)cc23)ccc1Oc1ccn2ncnc2c1 | 2.09 µM (active)
O=C(O)C1(Cc2cccc(Nc3nccs3)n2)CCC(Oc2cccc(Cl)c2F)CC1 (stereo unspecified) | 14.8 µM (active)
O=C(O)c1ccc2cc(-c3ccc(O)c(C45CC6CC(CC(C6)C4)C5)c3)ccc2c1 | 0.296 µM (active)
COc1cc(-c2nn(C3CCC(N4CCN(C(C)=O)CC4)CC3)c3ncnc(N)c23)ccc1NC(=O)c1cc2ccccc2n1C (stereo unspecified) | 0.526 µM (active)
Nc1cccc(-c2cc3c(Oc4cccc(O)c4)ncnc3[nH]2)c1 | 1.87 µM (active)
COc1cc(C(=O)N2CCC(N3CCN(C)CC3)CC2)ccc1Nc1ncc2c(n1)N(C)c1ccccc1C(=O)N2C | 10.5 µM (active)
COc1cccc(-c2ccc(NC(=O)C3=C(C(=O)O)CCC3)c(F)c2)c1 | 13.2 µM (active)

Assay: qHTS of pediatric cancer cell lines to identify multiple opportunities for drug repurposing: Primary screen for SK-N-SH cells (AID 1347098); also: nearly all actives have a fitted effect of over 65% in size
Conditions: SK-N-SH viability, CellTiter-Glo luminescence, 48 h; series mostly up to 57 µM
Outline: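 Cells (500-1,000/well) rested 5 h, then received compounds for 48 h; metabolically active cells were measured by CellTiter-Glo luminescence. Final concentrations spanned up to 46 µM (MIPE, 11-point) or 0.59 nM-46 µM (NPC, 8-point) in primary screens, 11-point in follow-ups.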

SMILES | Potency
COc1cc(OC2CCN(C)CC2)ccc1Nc1ncc2c(n1)n(C1CCCC1)c(=O)n2C | 12.1 µM (active)
Fc1cc(-c2cccc3ncc(-c4cnn(C5CCNCC5)c4)nc23)cc(F)c1CN1CCOCC1 | 24.1 µM (active)
Cn1cc(-c2ccncc2)c(-c2ccc(OCc3ccc4ccccc4n3)cc2)n1 | inactive
COC(=O)[C@]12CCC(C)(C)C[C@@H]1[C@@H]1C(=O)C=C3[C@@]4(C)C=C(C#N)C(=O)C(C)(C)[C@@H]4CC[C@@]3(C)[C@]1(C)CC2 | 1.92 µM (active)
N#CCNC(=O)c1ccc(-c2ccnc(Nc3ccc(N4CCOCC4)cc3)n2)cc1 | 12.1 µM (active)
CN(C)CCCN=c1c2ccccc2n(C)c2[nH]c(=O)n(C)c(=O)c12 | 4.29 µM (active)
COc1cc2c(Oc3ccc4[nH]c(C)cc4c3F)ncnc2cc1OCCCN1CCCC1 | 7.64 µM (active)
O=C(CCCCCCC(=O)Nc1ccc([C@H]2O[C@@H](CSc3nc(-c4ccccc4)c(-c4ccccc4)o3)C[C@@H](c3ccc(CO)cc3)O2)cc1)NO | 27.1 µM (active)
CCN1CCN(CC(=O)Nc2ccc(-c3cccc4c(=O)cc(N5CCOCC5)oc34)c3sc4ccccc4c23)CC1 | 6.07 µM (active)
Cc1cccc(C=NNc2cc(N3CCOCC3)nc(OCCc3ccccn3)n2)c1 | 24.1 µM (active)
NC1(Cc2ccc(Cl)cc2)CCN(c2ncnc3[nH]ccc23)CC1 | 27.1 µM (active)
Cn1c2ccccc2c2c3c(c4c5ccccc5n(CCC#N)c4c21)CNC3=O | 5.41 µM (active)
Cc1cc(Nc2cc(CN3CCOCC3)c3nc(C)c(Cc4ccc(Cl)cc4F)n3n2)n[nH]1 | 6.81 µM (active)
COCCOc1ccc2c(c1)ncn2-c1ccc2cccc(N3CCC(N)CC3)c2n1 | 21.5 µM (active)
Cc1cn2c(-c3cn[nH]c3)cnc2c(Nc2ccc(C(=O)N3CCNCC3)cc2F)n1 | 24.1 µM (active)
Nc1nccc(Oc2ccc(NC(=O)c3c[nH]cc(-c4ccc(F)cc4)c3=O)cc2F)c1Cl | 6.81 µM (active)
CC(=O)c1c(C)c2cnc(Nc3ccc(N4CCNCC4)cn3)nc2n(C2CCCC2)c1=O | 24.1 µM (active)
COC(=O)Nc1ccc(-c2nc(N3CCOCC3)c3cnn(C4CCN(Cc5cccnc5)CC4)c3n2)cc1 | 21.5 µM (active)
Cc1cc(Nc2ncnc3ccc(-c4ccc(CNCCS(C)(=O)=O)o4)cc23)ccc1Oc1ccn2ncnc2c1 | 21.5 µM (active)
O=C(O)c1ccc2cc(-c3ccc(O)c(C45CC6CC(CC(C6)C4)C5)c3)ccc2c1 | 24.1 µM (active)
COc1cc(-c2nn(C3CCC(N4CCN(C(C)=O)CC4)CC3)c3ncnc(N)c23)ccc1NC(=O)c1cc2ccccc2n1C (stereo unspecified) | 3.41 µM (active)
Cc1cc(CN2CCN(c3c(Br)cnc4nc(-c5ccc(N6CCN(C)CC6)cc5)[nH]c34)CC2)no1 | 21.5 µM (active)
Nc1cccc(-c2cc3c(Oc4cccc(O)c4)ncnc3[nH]2)c1 | 3.04 µM (active)
COc1cc(C(=O)N2CCC(N3CCN(C)CC3)CC2)ccc1Nc1ncc2c(n1)N(C)c1ccccc1C(=O)N2C | 21.5 µM (active)
COc1cccc(-c2ccc(NC(=O)C3=C(C(=O)O)CCC3)c(F)c2)c1 | 24.1 µM (active)

Reference: PubChem BioAssay (NCATS)
